Source: PubChem BioAssay
The sample as a whole holds a higher share of hits than the screen did.
TR SRC2 fluor cs: Total Fluorescence Counterscreen for Inhibitors of the Interaction of Thyroid Hormone Receptor and Steroid Receptor Coregulator 2. TRb/SRC2 Texas Red total fluorescence interference. Potency, µM (titrated, usually from 106 µM), for inactives: top-dose fluorescence change, negative = quenching. actives 0.29% (n = 280,000); active means well fitted curve in either direction with a large enough effect; inconclusive means small, poorly fitted or top-dose-only effect; further: potency means the concentration at half of the fitted maximal effect; on the % scale 0 is the no-effect control and ±100 the full control effect
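Flags fluorescent or light-absorbing compounds by total fluorescence, S + 2P, at 555 nm excitation and 632 nm emission. Mixture: 20 nM Texas Red SRC2 peptide, 0.6 uM human TRb LBD, 1 uM T3, 5% DMSO; compound exposure 5 h at ambient temperature.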
RGS12 GoLoco inh-1: qHTS Assay for Inhibitors of RGS12 GoLoco Motif Activity (Red Fluorophore). Potency, µM (highest dose often 61.6 µM), without a hit: top-dose activity, negative = inhibition, most hits filed as inhibitors. actives 0.44% (n = 230,000). Gai1:RGS12 GoLoco peptide FP, rhodamine, 10 min. AID 880, 2007; active means well fitted inhibition curve with a large enough effect, not every such curve was filed as active; inactive means no such curve, though single readings can be large or run the other way; further: potency means the concentration at half of the fitted maximal effect; on the % scale 0 is the no-effect control and ±100 the full control effect; nearly all actives have a fitted effect of over 30% in size
TRb-SRC2 inh: qHTS for Inhibitors of the Interaction of Thyroid Hormone Receptor and Steroid Receptor Coregulator 2; TRbeta-SRC2 peptide binding, fluorescence polarization; receptor liganded with 1 µM T3; Potency, µM (highest dose often 106 µM), inactives show at the highest dose activity change, negative = inhibition, hits mostly inhibitors; actives 0.065% (n = 280,000); AID 1469, 2008;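 further: potency means the concentration at half of the fitted maximal effect; plate controls were bound peptide for no effect and peptide without receptor for full effect; nearly all actives have a fitted effect of over 50% in size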
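Quantitative HTS by FP: 0.6 uM TRb LBD, 20 nM labeled SRC2 20-mer, 1 uM T3, 5% DMSO; 5 hr ambient incubation; % activity per concentration and potencies from concentration series.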
ERG-DNA inh: qHTS for Small Molecule Inhibitors of the ERG Ets/DNA interaction; Potency, µM (series often up to 76.9 µM), for inactives: top-dose FP activity, negative = inhibition, usual class: inhibitors; fluorescence polarization, His-ERG Ets domain / labelled DNA; actives 0.028% (n = 370,000); AID 624246, 2012; Transcriptional regulator ERG (Homo sapiens), P11308; active means well fitted inhibition curve with a large enough effect in the polarisation, with a control signal flat; inconclusive means small, poorly fitted or top-dose-only effect, or effect the other way, or a change in a side signal; inactive means no such curve, though single readings can be large or run the other way; the % refers to the polarisation;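 further: polarization taken with two DNA probes labelled with fluorescein and Texas red; potency means the concentration at half of the fitted maximal effect; % of control where 0% means no effect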
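His-tagged ERG Ets domain (1 uM in the protein solution; 300mM KCl, 50mM Tris-HCl, 1mM EDTA, 1mM DTT, pH 7.5) received compound, then a probe mix of 5 nM fluorescein-DNA and 100nM Texas-615-DNA. Fluorescence polarization was read for both dyes.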
RGS12 GoLoco inh-2: Confirmation qHTS Assay for Inhibitors of RGS12 GoLoco Motif Activity (Red Fluorophore); AID 2390, 2010; shares compounds with RGS12 GoLoco inh-1; Gai1/rhodamine-RGS12 GoLoco peptide fluorescence polarization; Potency, µM (doses to about 57.1 µM), inactives show top-dose activity, negative = inhibition, usual class: inhibitors; actives 50% (n = 110)
An asterisk follows results filed as active; u = inconclusive; x = no result given; ! = repeats disagree; [ ] = another dose, or the depositor's remark. Unless noted, the call rests on the fitted dose curve; in most records, active means well fitted curve in the direction sought with a large enough effect; inconclusive means small, poorly fitted or top-dose-only effect, or another doubt; inactive means no such curve, though single readings can be large; an effect the other way counts as inactive or inconclusive.

SMILES	TR SRC2 fluor cs	RGS12 GoLoco inh-1	TRb-SRC2 inh	ERG-DNA inh	RGS12 GoLoco inh-2
CCOC(=O)/C=C/C(=O)OCC(=O)Nc1ccc(OC)c(Cl)c1	-0.4%	-3.3%	-5.0%	2.2%	x
O=C(CSCc1ccccc1)N/N=C/c1ccc(OCC(=O)N2CCCCC2)cc1	0.9%	-5.2%	15.0%	2.3%	5.5%
CCn1c(/C=C/N(C(C)=O)c2ccccc2)[n+](CCCS(=O)(=O)[O-])c2cc(Cl)c(Cl)cc21	-0.6%	12.2%	9.1%	0.9%	x
NC(=O)NC1NC(=O)NC1=O (centres undefined)	-0.9%	17.8µM*!	-1.4%	-0.2%	u
COc1ccc(C(=O)OC(C(=O)c2ccc(C)cc2)c2ccccc2)cc1 (centres undefined)	0.3%	-9.5%	5.1%	12.0%	x
Cc1ccc2nc(-c3ccc(NS(C)(=O)=O)cc3)cc(-c3ccccc3)c2c1	x	7.0%	x	4.5%	x
CN=C1N[C@H](c2ccccc2)N(c2ccccc2)S1	-2.1%	5.62µM*	-3.6%	x	12.6µM*
CCCCn1c(=O)[nH]c2nc3cc(NC(C)=O)ccc3nc2c1=O	-3.5%	10.4%	4.1%	16.4%	76.8%
Nc1cc(N)nc(SCC(=O)Nc2ccc(Br)cc2Cl)n1	-5.7%	6.31µM*	-9.1%	8.4%	u
Nc1ncnc2c1ncn2[C@H]1O[C@@H](C(=O)OCCO)[C@@H](O)[C@H]1O	x	3.5%[14.2 µM]	x	x	x
